# High-throughput results (PubChem BioAssay)
# Sampled rows, rich in hits. Any-hit rate of the full collection: about 7%.
# KAT2A inh: qHTS Assay for Inhibitors of GCN5L2. AID 504327, 2011. GCN5L2 HAT assay, ThioGlo1 CoA-SH fluorescence. Potency, µM (titrated, usually from 58.9 µM), for the others: at the highest dose activity change, negative = inhibition, hits mostly inhibitors. actives 0.21% (n = 390,000). Histone acetyltransferase KAT2A (Homo sapiens), Q92830; also: potency is read from the fitted curve at half-maximal effect; % is scaled to controls: 0 for no effect and ±100 for the full control effect
#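 Fluorescence readout, Ex340nm/Em540nm: ThioGlo1 (50uM final) reacts with free CoA thiol released as 20nM GCN5L2 acetylates H3(1-25) peptide (75uM) using acetyl-CoA (70uM). Compound and enzyme sat 15 min beforehand; 20 min room-temperature reaction.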
# HP1b binding inh: HTS for Inhibitors of HP1-beta Chromodomain Interactions with Methylated Histone Tails. AlphaScreen HP1-beta / biotin-H3K9me3 peptide binding. Potency, µM (series often up to 114 µM), for inactives: top-dose activity change, negative = inhibition, actives largely listed as inhibitors. actives 0.56% (n = 390,000); also: potency is read from the fitted curve at half-maximal effect; nearly all actives have a fitted effect of over 70% in size
#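 AlphaScreen: HP1-beta (50 nM) preformed 30 min with biotin-H3(1-18)K9me3 peptide (50 nM) in PBS pH 7.4, 0.01% Tween-20. Compound added for 30 min at RT, then streptavidin donor/nickel chelate acceptor beads (10 ug/mL) for 30 min.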
# PLK1 PBD inh: qHTS for Inhibitors of PLK1-PDB (polo-like kinase 1 - polo-box domain): Primary Screen; Serine/threonine-protein kinase PLK1 (Homo sapiens), P53350; Plk1 PBD binding of FITC phosphopeptide, fluorescence polarization; Potency, µM, for inactives: max response, negative = inhibition, most hits filed as inhibitors; actives 2.8% (n = 360,000); also: potency is read from the fitted curve at half-maximal effect; series mostly up to about 57 µM; % is scaled to controls: 0 for no effect and ±100 for the full control effect; nearly all actives have a fitted effect of over 65% in size
# PI5P4Ka inh: qHTS for Inhibitors of phosphatidylinositol 5-phosphate 4-kinase (PI5P4K); PI5P4Kalpha enzyme, ADP-Glo luminescence, 60 min; active compounds read low; max response, %; actives 1.2% (n = 330,000); AID 652105, 2013; active = max response of -50% or lower; inconclusive = between -30% and -50%; inactive = -30% or higher; also: value at the top dose of about 77 µM; % is scaled to controls: 0 for no effect and ±100 for the full control effect
#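 Quantitative HTS of the MLSMR library against PI5P4Kalpha with substrate. ATP added last at 5 microM final; room temperature, 60 minutes. Remaining ATP depleted, ADP converted and read as luminescence.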
# JMJD2A Tudor: qHTS Assay for Inhibitors of JMJD2A-Tudor Domain; Lysine-specific demethylase 4A (Homo sapiens), O75164; AlphaScreen JMJD2A-Tudor / H3K4me3 peptide binding; Potency, µM (series often up to 114 µM), for the others: at the top dose activity change, negative = inhibition, actives largely listed as inhibitors; actives 4.4% (n = 390,000); AID 504339, 2011; also: potency is read from the fitted curve at half-maximal effect; % is scaled to controls: 0 for no effect and ±100 for the full control effect; nearly all actives have a fitted effect of over 50% in size
# BAZ2B block: qHTS Assay for Inhibitors of BAZ2B; Bromodomain adjacent to zinc finger domain protein 2B (Homo sapiens), Q9UIF8; AlphaScreen BAZ2B-H3K14Ac peptide displacement; Potency, µM (series often up to 114 µM), for inactives: at the highest dose activity change, negative = inhibition, most hits filed as inhibitors; actives 4.4% (n = 360,000); also: potency is read from the fitted curve at half-maximal effect; % is scaled to controls: 0 for no effect and ±100 for the full control effect; nearly all actives have a fitted effect of over 60% in size
# Target sequence (Q9UIF8 whole entry, looked up, the tested form may be a part): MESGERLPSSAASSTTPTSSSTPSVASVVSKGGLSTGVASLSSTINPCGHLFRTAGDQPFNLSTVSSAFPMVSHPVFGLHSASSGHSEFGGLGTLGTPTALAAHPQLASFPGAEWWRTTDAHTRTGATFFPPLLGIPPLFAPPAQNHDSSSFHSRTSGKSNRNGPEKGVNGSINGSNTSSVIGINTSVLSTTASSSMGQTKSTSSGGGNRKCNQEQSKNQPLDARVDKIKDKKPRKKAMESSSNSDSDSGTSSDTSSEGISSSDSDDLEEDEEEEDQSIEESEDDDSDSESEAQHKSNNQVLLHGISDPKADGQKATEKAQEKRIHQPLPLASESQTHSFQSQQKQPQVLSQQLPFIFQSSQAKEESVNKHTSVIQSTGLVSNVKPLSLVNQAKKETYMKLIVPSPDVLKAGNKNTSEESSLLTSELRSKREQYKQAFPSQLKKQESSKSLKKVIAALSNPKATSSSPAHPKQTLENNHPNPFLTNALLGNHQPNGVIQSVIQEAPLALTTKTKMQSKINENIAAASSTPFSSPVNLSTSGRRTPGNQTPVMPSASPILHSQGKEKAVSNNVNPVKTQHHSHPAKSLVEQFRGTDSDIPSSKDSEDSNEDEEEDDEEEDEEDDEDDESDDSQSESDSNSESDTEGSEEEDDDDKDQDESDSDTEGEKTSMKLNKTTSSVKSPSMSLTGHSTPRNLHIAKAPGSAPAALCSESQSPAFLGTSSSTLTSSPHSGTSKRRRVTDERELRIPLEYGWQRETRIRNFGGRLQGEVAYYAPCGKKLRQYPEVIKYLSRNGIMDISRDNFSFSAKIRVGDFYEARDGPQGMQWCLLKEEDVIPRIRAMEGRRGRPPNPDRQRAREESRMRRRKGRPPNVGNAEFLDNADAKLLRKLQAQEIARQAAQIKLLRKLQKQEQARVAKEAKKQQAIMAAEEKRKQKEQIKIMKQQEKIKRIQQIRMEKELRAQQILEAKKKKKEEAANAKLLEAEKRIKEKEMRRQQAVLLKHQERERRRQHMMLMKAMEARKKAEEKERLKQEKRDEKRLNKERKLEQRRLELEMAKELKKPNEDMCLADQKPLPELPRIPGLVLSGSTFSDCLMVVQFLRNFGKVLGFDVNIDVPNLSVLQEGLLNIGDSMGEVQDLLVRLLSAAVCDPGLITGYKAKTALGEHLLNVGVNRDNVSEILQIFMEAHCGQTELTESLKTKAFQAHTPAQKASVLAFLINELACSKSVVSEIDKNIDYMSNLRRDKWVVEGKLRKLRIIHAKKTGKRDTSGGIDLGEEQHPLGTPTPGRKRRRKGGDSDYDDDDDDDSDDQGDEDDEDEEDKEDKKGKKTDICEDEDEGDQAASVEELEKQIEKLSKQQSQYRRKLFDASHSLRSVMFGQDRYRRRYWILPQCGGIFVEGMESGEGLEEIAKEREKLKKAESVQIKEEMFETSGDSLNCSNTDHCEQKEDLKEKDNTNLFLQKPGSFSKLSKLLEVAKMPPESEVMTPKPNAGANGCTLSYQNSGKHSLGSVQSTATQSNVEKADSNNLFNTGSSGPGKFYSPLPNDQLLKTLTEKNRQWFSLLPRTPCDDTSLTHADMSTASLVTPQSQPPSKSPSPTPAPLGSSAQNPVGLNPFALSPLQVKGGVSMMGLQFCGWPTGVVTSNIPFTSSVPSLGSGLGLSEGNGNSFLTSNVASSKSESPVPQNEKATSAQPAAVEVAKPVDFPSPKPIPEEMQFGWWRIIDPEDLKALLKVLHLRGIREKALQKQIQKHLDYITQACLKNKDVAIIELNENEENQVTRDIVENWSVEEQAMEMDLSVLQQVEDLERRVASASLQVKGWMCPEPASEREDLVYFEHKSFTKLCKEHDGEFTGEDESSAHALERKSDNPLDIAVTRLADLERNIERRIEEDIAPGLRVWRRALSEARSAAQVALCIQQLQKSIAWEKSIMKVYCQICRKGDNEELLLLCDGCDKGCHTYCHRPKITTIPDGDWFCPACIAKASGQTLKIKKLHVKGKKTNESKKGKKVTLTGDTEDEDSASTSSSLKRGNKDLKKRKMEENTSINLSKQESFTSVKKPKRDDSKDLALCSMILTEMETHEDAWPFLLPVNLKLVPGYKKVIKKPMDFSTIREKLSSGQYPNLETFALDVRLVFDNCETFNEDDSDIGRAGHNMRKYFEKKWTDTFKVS
#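 Inhibition is scored as reduced AlphaScreen emission. The BAZ2B/b-H3(5-23)K14Ac complex (50 nM each) in PBS pH 7.4, 0.01% Tween-20 meets compound (up to 110 uM) for 30 min at RT before bead addition.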
# Active calls of the source: *; ? = inconclusive; · = no result given; ! = repeats disagree; [ ] = remark or other dose. Unless noted, calls follow the shape of the dose curve; as a rule, active = well fitted curve in the direction sought with a large enough effect; inconclusive = small, poorly fitted or top-dose-only effect, or another doubt; inactive = no such curve, though single readings can be large; an effect the other way counts as inactive or inconclusive.
SMILES,KAT2A inh,HP1b binding inh,PLK1 PBD inh,PI5P4Ka inh,JMJD2A Tudor,BAZ2B block
CSc1cc2c(s1)c1cnn(Cc3ccccc3F)c(=O)c1n2C,·,·,·,·,-13%,·
COc1ccc(F)c(CN2CCCC(CNS(=O)(=O)c3cccc4cccnc34)C2)c1 (stereo unspecified),-13%,-1%,2%,0,-21%,-20%
O=C(O)c1cccc(N/N=C/c2ccc(OC(F)(F)F)cc2)c1,21%,4%,-24%,5,?,?
CCCn1nc(C(=O)Nc2nc(-c3ccccn3)cs2)c2ccccc2c1=O,0%,30%,-5%,5,56µM*,?
CCOc1cnc(-c2c(-c3c(Cl)cccc3Cl)noc2C)o1,-15%,45µM*,-17%,8,57%,45µM*
Cc1ccc(Cn2c(C(C)Nc3nc(-c4ccc(Cl)c([N+](=O)[O-])c4)cs3)nc3cc(C(F)(F)F)ccc32)cc1 (stereo unspecified),·,30%,-29%,-3,?,·
Cc1ccccc1NC(=O)c1c(NC(=O)C(F)(F)F)sc2c1CCCCC2,-1%,13%,·,·,-21%,-14%
CCOC(=O)c1cc(C)[nH]c(=S)c1C#N,-4%,-14%,27µM*,?,6.3µM*,?
CN(C)c1oc(-c2ccco2)nc1C#N,3%,25%,3%,1,-14%,-4%
CC(C)(C)C1CCC(C(=O)Nc2ccccc2N2CCOCC2)CC1 (stereo unspecified),-9%,70%,-2%,13,14%,-4%
CCOc1ccc(NC(=O)c2c(NCc3sccc3C)sc3c2CCCCC3)cc1,?,-22%,·,·,?,-38%
CCC(C)C(=O)N1c2ccccc2C(=C2SC(C(=O)OC)=C(C(=O)OC)S2)C(=S)C1(C)C (stereo unspecified),-5%,?,-13%,0,8.9µM*,8.9µM*
Cc1cc(-n2c(C)cc(C(=O)CN3C(=O)NC4(CCCCCC4)C3=O)c2C)no1,-1%,7%,-2%,·,-21%,?
Cc1cccc(N=Nc2c(C)[nH]n(C(N)=S)c2=O)c1C,-1%,·,·,·,·,?
O=C(Nc1ccc2oc(=O)ccc2c1)c1ccc(-c2cccc([N+](=O)[O-])c2)o1,?,-1%,-4%,-12,-32%,35µM*
COC(=O)c1ccc2c(c1)C(C)(C)C(/C=C/c1ccc(O)cc1)=[N+]2C,-26%,?,55%,·,50µM*,28µM*
CCCn1nnnc1SCC(=O)N1C(C)CCCC1C (stereo unspecified),-4%,-16%,-9%,0,-16%,-2%
Cc1c(CN(C)C)c2c(n1Cc1ccccc1)C(=O)c1ccccc1-2,-2%,?,1%,8,50µM*,50µM*
Cc1ccc(SCC(=O)OC(C)C(=O)Nc2ccc(S(N)(=O)=O)cc2)cc1C (stereo unspecified),-8%,-3%,-9%,-2,-16%,10%
CCN(C(=O)COC(=O)c1nccnc1N)c1cccc2ccccc12,-2%,-5%,1%,-10,?,·
CCn1ccnc1CN1CCc2c([nH]c3ccccc23)C1C1CCCCC1 (stereo unspecified),-7%,-16%,27µM*,-6,14µM*,35µM*
Cc1ccc(-c2nnn(CC(=O)NCC3CC3)n2)o1,1%,17%,-5%,1,-21%,10%
COc1ccc(/C=N/N2CCN(C3c4ccccc4-c4ccccc43)CC2)cc1O,-11%,?,27µM*,0,?,35µM*
CCN1C(=O)CS/C1=N\S(=O)(=O)c1ccc(Cl)cc1,-6%,9%,-6%,-10,-10%,-23%
CC(COc1ccccc1)N1CCC(CO)(Cc2ccccc2)CC1 (stereo unspecified),-4%,25%,2%,2,-18%,4%
SMILES,KAT2A inh,HP1b binding inh,PLK1 PBD inh,PI5P4Ka inh,JMJD2A Tudor,BAZ2B block
COC(=O)c1c(N)n(-c2ccc(OC)c(OC)c2)c2nc3ccccc3nc12,-5%,22%,·,·,-6%,1%
CCOc1ccc(NC(=O)Cn2nnc(C(=O)NCc3ccco3)c2N)cc1,2%,8%,-3%,·,-13%,5%
CCCCc1n[nH]c(=S)n1Cc1ccc(C)cc1,-4%,-8%,-20%,-5,14µM*,-23%
CCCCCc1nnc(NC(=O)c2ccc3nc[nH]c3c2)s1,-10%,42%,-9%,-27,-7%,9%
O=C1C2C3c4ccccc4C(c4ccccc43)[C@@H]2C(=O)N1c1ccccn1 (stereo partly specified),-25%,13%,0%,4,3%,-1%
CCc1nnc(SCC(=O)N(C)c2ccccc2)c2cc3sccc3n12,-3%,44%,·,·,-16%,-14%
CCN(CC(=O)Nc1c(F)cccc1F)C(=O)c1nn(C)c(=O)c2ccccc12,1%,36%,-5%,1,-9%,10%
CCOC(=O)c1c(NC(=O)c2cccc([N+](=O)[O-])c2C(=O)O)sc2c1CCCC2,-4%,57%,?,?,-26%,4%
COc1ccc(N2CCN(C(=O)c3cc4c(=O)n(Cc5cccs5)ccc4nc3C)CC2)cc1,-2%,-6%,·,·,?,50µM*
O=c1/c(=C\c2cc([N+](=O)[O-])cc([N+](=O)[O-])c2O)sc2nc3ccccc3n12,?,?,?,-95*,20µM*,50µM*
CCCCCc1cc(=O)oc2c(C(CCN3CCCC3)c3ccc(N(C)C)cc3)c(OC)cc(OC)c12 (stereo unspecified),-1%,?,1%,0,11µM*,8.9µM*
CC(=O)/C(=N/Nc1cccc(Cl)c1)Sc1nnc(C(O)c2ccccc2)n1-c1ccccc1 (stereo unspecified),1%,35%,-3%,3,-17%,-38%
Oc1cccc(/C=N/NC(=S)Nc2cccnc2)c1O,-1%,-13%,0%,-66*,20µM*,5.6µM*
Cc1ccc(N=Nc2c(O)ccc3n[nH]nc23)cc1,-20%,-2%,0%,-60*,?,?
Cc1ccc(Nc2c(-c3ccc(C)o3)nc3cccc(C)n23)cc1,-9%,?,·,·,45µM*,25µM*
CCOC(=O)c1sc(N2C(=O)C(O)=C(C(=O)c3ccco3)C2c2cccc([N+](=O)[O-])c2)nc1C (stereo unspecified),?,-3%,30µM*,-68*,?,?
COc1cc(NS(=O)(=O)c2ccc(NC(=S)NC(=O)/C=C/c3ccc(OC)c(OC)c3)cc2)ncn1,0%,22µM*,13µM*,-10,-24%[11.4 µM],13µM*
CCC(C)C(N)C1=NC(C(=O)N[C@@H](CC(C)C)C(=O)N[C@H](CCC(=O)[O-])C(=O)N[C@H](C(=O)N[C@H]2CCCCNC(=O)[C@H](CC(N)=O)NC(=O)[C@@H](CC(=O)[O-])NC(=O)[C@H](Cc3cnc[nH]3)NC(=O)[C@@H](Cc3ccccc3)NC(=O)[C@H]([C@@H](C)CC)NC(=O)[C@@H](CCCN)NC2=O)[C@@H](C)CC)CS1.[Zn+2] (stereo partly specified),·,13µM*,-10%,-4,2.8µM*,·
COc1ccc(NC(=O)C2(S(=O)(=O)c3ccc(C)cc3)CC2)c(OC)c1,-6%,34%,·,·,-9%,-7%
O=C(Cc1ccc(Cl)cc1)Nc1nnc2n1CCS2,-6%,13%[57 µM],·,·,?,56µM*
